This passage reports survival results from PubChem BioAssay AID463173 (ICCB-Longwood Screening Facility, Harvard Medical School, 2010).

Structures are written as SMILES. The whole screen tested about 52,000 compounds, of which about 4,300 (8.3%) were called active. No stated cut-off is given here; in the data, active means survival mostly below about 52% (no sharp cut-off); inactive means mostly above about 56%. The list comes from a sample in which actives are over-represented; it also holds similar structures and randomly drawn compounds.

The test relates to DeltatarO mutant. As to the kind of experiment: S. aureus survival, RN4220 and DeltatarO strains – OD600, teichoic acid synthesis inhibitors, primary screen (AID 463173). The settings on record: S. aureus RN4220 wild type/DeltatarO growth, OD600, 18 h, stronger effect = lower value, screened at 18.75 µg/mL (by protocol).
For the molecule `O=C(Nc1ccc(S(=O)(=O)N2CCC(c3nc4ccccc4s3)CC2)cc1)c1ccccc1F`, the survival is 57% (inactive).

Regarding `COc1ccc(C(=O)Nc2cccc(OCc3cc(=O)n4c5c(sc4n3)CCCC5)c2)cc1`, the survival was 55% (inactive).

On to `Cc1cccc(C(=O)NCC(=O)OCc2cc(=O)n3nc(CC(C)C)sc3n2)c1`, for which the survival is 105% (inactive).

In the case of `O=C(NCc1ccccc1Cl)c1cc2cccc3c2n1CCS3`, the survival was 115% (inactive).

Turning to `COc1cccc(Cn2nnc3c(=O)[nH]c(C4CCN(C(=O)c5ccccc5Cl)CC4)nc32)c1`, the survival was 14% (active).

In the case of `Cc1ccc(NC(=O)C2CCN(c3nc4ccccc4nc3C(F)(F)F)CC2)cc1C`, the survival is 91% (inactive).

As to `COc1cc(NS(=O)(=O)c2ccc3[nH]c4c(c3c2)CCCCCC4)cc(OC)c1`, the survival is 64% (inactive).

As for `CC(C)(C)c1ccc(OCC(=O)N(Cc2ccco2)Cc2ccccc2F)cc1`, the survival was 78% (inactive).

Consider `CCOc1ccccc1NC(=O)CN1c2ccccc2S(=O)(=O)c2ccccc21`, for which the survival was 37% (active).

Take `COc1ccccc1CNC(=O)c1ccc2nc(CCc3ccccc3)oc2c1`: the survival was 83% (inactive).

For the molecule `COc1ccc(Cl)cc1NS(=O)(=O)c1ccc2c(c1)NC(=O)CC(=O)N2`, the survival is 88% (inactive).

For the molecule `COc1ccc(NC(=O)c2oc3ccccc3c2NC(=O)c2cccc(F)c2)c(OC)c1`, the survival is 95% (inactive).

Consider `CCCCOc1ccc(C(=O)Nc2ccc3oc(-c4cccnc4)nc3c2)cc1`, for which the survival is 69% (inactive).

As to `CC(=O)Nc1c(C)nn(-c2ccccc2)c1N1CCC(C(=O)Nc2cc(F)ccc2F)CC1`, the survival is 79% (inactive).

Take `Cc1nn(-c2ccccc2)c(OC(=O)c2ccc(Cl)cc2)c1S(=O)(=O)c1ccccc1`: the survival was 79% (inactive).

In the case of `O=c1c2sc3ccccc3c2n(Cc2cccc(F)c2)c(=O)n1Cc1ccccc1`, the survival is 78% (inactive).

For the molecule `CCOC(=O)c1oc2ccc(S(=O)(=O)n3nc(-c4cc(OC)c(OC)c(OC)c4)cc3N)cc2c1C`, the survival is 73% (inactive).

For the molecule `CCc1ccc(-n2c(=O)c3cccnc3n2CC(=O)NCc2ccc(F)cc2)cc1`, the survival is 94% (inactive).

For the molecule `COc1cccc(C(=O)Nc2nc(-c3nnn(-c4cc(C)ccc4C)c3C)ns2)c1`, the survival was 88% (inactive).

With `Cc1ccc(NC(=O)c2nc(S(C)(=O)=O)ncc2N(Cc2ccco2)Cc2ccco2)cc1C`, the survival is 50% (inactive).

As for `COC(=O)C1(CO)NC(c2ccc(Cl)cc2)C2C(=O)N(C)C(=O)C21` (stereo unspecified), the survival is 66% (inactive).

As to `CCCCNc1nc2c(c(=O)n(C)c(=O)n2C)n1CC(O)COc1ccccc1C` (stereo unspecified), the survival was 42% (active).

In the case of `COc1cccc(NC(=O)c2sc3nc(C)c(C(=O)Nc4ccc(C)cc4C)c(-c4ccco4)c3c2N)c1`, the survival is 79% (inactive).

Turning to `CCc1ccccc1NC(=O)CN(c1cccc(C)c1C)S(C)(=O)=O`, the survival is 54% (active).

Take `CSc1cccc(-c2nnc(NC(=O)c3ccc4c(c3)OCCO4)o2)c1`: the survival was 72% (inactive).

For the molecule `O=C(Nc1ccccc1C(F)(F)F)n1ncc2cc(Cl)ccc21`, the survival is 104% (inactive).

Consider `Cc1c(NC(=O)c2ccc(-c3cccc([N+](=O)[O-])c3)o2)cccc1-c1nc2cc(Cl)ccc2o1`, for which the survival is 52% (inactive).

For `COCc1nc2ccccc2n1Cc1cccc(C)c1`, the survival was 79% (inactive).

In the case of `CCCNS(=O)(=O)c1ccc(CCC(=O)NCC2CCCO2)cc1` (stereo unspecified), the survival was 89% (inactive).

As to `COc1cc(C(=O)Nc2nnc(S(=O)(=O)N(C)c3ccccc3)s2)cc(OC)c1OC`, the survival is 40% (active).

With `Cn1c(/C(C#N)=C/c2ccc(C(F)(F)F)cc2)nc2ccccc21`, the survival is 103% (inactive).

In the case of `CCOC(=O)c1cnc2ccc(OCC)cc2c1N1CCN(c2ccccc2F)CC1`, the survival was 0% (active).

Turning to `Cn1nc(C(=O)N2CCN(c3ccccc3)CC2)c2c1-c1ccccc1S(=O)(=O)C2`, the survival was 51% (inactive).

For `COc1ccc(CCNC(=O)CCSCc2ccccc2Cl)cc1OC`, the survival was 76% (inactive).

As for `O=C(Nc1nc2c(F)cc(F)cc2s1)c1ccc2c(c1)OCCO2`, the survival was 85% (inactive).

Take `CN(C(=O)CCc1nc(-c2ccccc2F)no1)c1ccc(Cl)cc1`: the survival is 56% (inactive).

With `O=C(Nc1ccc(Br)cc1)c1cc(-c2cccs2)nc2ccccc12`, the survival is 83% (inactive).

`CCOc1ccc(CNC(=O)C(C)n2ncn3cccc3c2=O)cc1` (stereo unspecified): the survival is 69% (inactive).

With `CCC1=NN(C(=O)Cc2ccccc2)C(O)(c2ccccc2)C1` (stereo unspecified), the survival was 77% (inactive).

Turning to `Cc1ccc(-c2nc(SCc3ccc(Br)cc3)n3[nH]c(=O)cc3n2)cc1`, the survival is 37% (active).

Regarding `Cc1nccn1S(=O)(=O)c1c(C(C)C)cc(C(C)C)cc1C(C)C`, the survival was 86% (inactive).

On to `COc1ccc(S(=O)(=O)N(CC(=O)Nc2cccnc2)c2ccc(Cl)cc2)cc1`, for which the survival was 30% (active).

In the case of `O=C(CSc1nc2c([nH]c3ccccc32)c(=O)n1-c1cccc(C(F)(F)F)c1)N1CCCC1`, the survival was 71% (inactive).

In the case of `Cc1noc(-c2ccc(-c3noc(-c4ccc(F)cc4)n3)cc2)n1`, the survival is 72% (inactive).

With `Cc1ccc2[nH]cc(C(c3ccccc3)c3cccs3)c2c1` (stereo unspecified), the survival was 12% (active).

For the molecule `CCN(c1ccccc1)S(=O)(=O)c1nnc(NC(=O)c2ccccc2)s1`, the survival was 38% (active).

`Cc1ccc(N2CCN(c3nc4ccc(C(=O)c5ccccc5)cc4n4cnnc34)CC2)c(C)c1`: the survival is 82% (inactive).

As for `Cc1cc(C)c(NC(=O)Cn2c(=O)oc3cc(S(=O)(=O)N4CCCCCC4)ccc32)c(C)c1`, the survival was 83% (inactive).

Take `Cc1cc(C)cc(NC(=O)CCCn2c3ccccc3c(=O)c3ccccc32)c1`: the survival is 42% (active).

`Cc1nc2nc(SCC(=O)O)nn2c(C)c1Cc1c(F)cccc1Cl`: the survival was 93% (inactive).

As for `Cc1ccc(-n2nc(C(=O)N3CCN(c4cc(Cl)ccc4C)CC3)c(=O)n(C)c2=O)cc1`, the survival was 116% (inactive).

Regarding `Cc1ccc(-c2nnc(Nc3cccc(Cl)c3)c3ccccc23)cc1S(=O)(=O)N1CCCCC1`, the survival is 65% (inactive).

As for `Cc1ccc(-c2ccc(C#N)c(=O)n2CC(=O)N2CCNC(=O)C2(C)C)cc1`, the survival is 88% (inactive).

In the case of `CC(=O)c1cccc(NC(=O)C2CCN(c3ncnc4c3nc3n4CCCCC3)CC2)c1`, the survival was 84% (inactive).

On to `O=C(CN1CCN(c2ncccn2)CC1)N(Cc1ccccc1)c1ccc(F)cc1`, for which the survival is 78% (inactive).

Take `CC(C)Oc1ccc(CNC(=O)c2ccc(CS(=O)c3cccc(Cl)c3)o2)cc1` (stereo unspecified): the survival is 52% (active).

With `COCC[N+]1(C)CCCCC1`, the survival is 84% (inactive).

For `CCOC(=O)C1CCCN(c2c3c(nc4cc(-c5ccc(F)cc5)nn24)CCCC3)C1` (stereo unspecified), the survival was 76% (inactive).

Take `CCC(C)NC(=O)c1c(-c2ccccc2)c(-c2ccccc2)nn(C)c1=O` (stereo unspecified): the survival is 50% (inactive).

As to `Cc1nc(-c2ccccc2)sc1-c1ccc(SCC(=O)Nc2ccc(F)cc2F)nn1`, the survival was 19% (active).

On to `COc1ccc(Nc2cc(C)nc(-n3nc(C)cc3C)n2)cc1Cl`, for which the survival is 81% (inactive).

On to `Cc1cccc(N(C)c2ccc3cc(S(=O)(=O)N4CCCC4)ccc3n2)c1`, for which the survival was 96% (inactive).

With `O=C(NCCc1ccccc1)C(=O)NCC(c1ccco1)S(=O)(=O)c1cccs1` (stereo unspecified), the survival was 94% (inactive).

In the case of `O=C(Cc1csc2nc(-c3ccccc3)cn12)NCc1ccc(F)cc1`, the survival was 90% (inactive).

Turning to `Cc1ccc2cc(CN(Cc3cccnc3)C(=O)c3cccnc3)c(=O)[nH]c2c1`, the survival was 106% (inactive).

For the molecule `CCc1ccc(OCCCn2c(-c3ccc(Cl)cc3)nc3ccccc3c2=O)cc1`, the survival is 44% (active).
